In PubChem BioAssay one finds z-score data, which are given here for 15 compounds.

Activity calls are given as the source filed them.

Experiment [1] is described as follows: A549 cell viability effects, profiling panel, calcein-AM fluorescence, 48 h, basal (AID 1162). The conditions noted are these: higher = more signal.
Experiment [2] can be described thus: adipocyte viability effects, profiling panel, cell-based, 3T3-L1 adipocytes, calcein-AM fluorescence, 48 h, basal (AID 1163). The conditions noted are these: 3T3-L1 adipocytes viability, higher = more signal.
Experiment [3] can be described thus: HepG2 cell viability effects, profiling panel, calcein-AM fluorescence, 48 h, basal (AID 1164). The conditions noted are these: higher = more signal.
Experiment [4] is described as follows: MM1S cell viability effects, profiling panel, calcein-AM fluorescence, 48 h, basal (AID 1165).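 Note: viability of MM1S multiple myeloma cells under basal unstimulated conditions.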 The conditions noted are these: higher = more signal.
The nature of experiment [5]: basal RPMI8226 viability, no added stimulus, profiling panel, cell-based, calcein-AM fluorescence, 48 h, PK04 Diversity Set (AID 1166).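 Note: cells grown under basal conditions without added stimulus.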 The note with it: RPMI8226 myeloma viability, higher = more signal.
Experiment [6] in a line: basal HepG2 mitochondrial membrane potential changes, profiling panel, cell-based, JC-1 fluorescence, 24 h, 100 nL compound (AID 1167). The note with it: higher = more signal.
Experiment [7] is described as follows: basal 3T3-L1 adipocyte mitochondrial potential changes, profiling panel, cell-based, JC-1 fluorescence, 3T3-L1 adipocytes, 24 h, 100 nL compound (AID 1168). The conditions noted are these: JC-1 mitochondrial fluorescence, higher = more signal, called active from +8 up or from −8 down.
Experiment [8] in a line: basal RPMI8226 mitochondrial membrane potential changes, profiling panel, cell-based, JC-1 fluorescence, 24 h, 100 nL compound (AID 1169). The conditions noted are these: RPMI8226 myeloma, JC-1 mitochondrial potential fluorescence, higher = more signal.
The nature of experiment [9]: basal MM1S mitochondrial membrane potential changes, profiling panel, cell-based, JC-1 fluorescence, 24 h, 100 nL compound (AID 1170). The conditions noted are these: higher = more signal.
A short description of experiment [10]: A549 lung cancer cell viability effects, profiling panel, resazurin fluorescence, 24 h, PK04 Diversity Set (AID 1171). The note with it: higher = more signal, called active from +8 up or from −8 down. Background: Resazurin is reduced to fluorescent resorufin, in cell work by metabolically active cells.
Note: test concentration not given here.

On to `COCCOC(=O)N1C(=O)[C@@]2(c3cc(C#CC4(O)CCCCCC4)ccc31)[C@H](c1ccc(O)cc1)N1[C@H](c3ccccc3)[C@H](c3ccccc3)OC(=O)[C@H]1[C@@H]2C(=O)NC[C@H](O)c1ccccc1`, for which the z-score in experiment [1] was 0.121; in [2], 0.266; in [3], -0.31; in experiment [4], -1.49; in [5] it was -3.49; in experiment [6] it was -2.3. Further, the z-score in experiment [7] is -1.27 (inactive); in [8] it was -1.15; in experiment [9] it was -0.715; in [10] it was 0.0025 (inactive).
As to `COc1cc(OC)c(C(O)C2C=CC3C(=O)N(c4ccccc4)C(=O)C3N2Nc2ccccc2)cc1Br` (stereo not given), the z-score in [1] was 1.84; in experiment [2] it was -1.48; in experiment [3] it was 0.0936; in [4], 0.251; in [5] it was -0.562; in [6], -2.11. The z-score in experiment [7] was -0.602 (inactive); in experiment [8], 0.292; in [9], -0.761; in experiment [10] it was 0.439 (inactive).
Turning to `Cc1ccc(S[C@]2(C(=O)NCC(F)(F)F)CC(=O)N(Cc3ccccc3)[C@@H]2c2ccc(CO)cc2I)cc1`, the z-score is 0.208 in experiment [1]; -0.649 in experiment [2]; -0.425 in experiment [3]; -1.84 in experiment [4]; -2.08 in experiment [5]; -1.75 in experiment [6]. For the same compound, the z-score in [7] was -0.68 (inactive); in [8] it was -0.797; in [9], -1.59; in [10] it was 0.589 (inactive).
As to `COCCOC(=O)N1C(=O)[C@@]2(c3cc(C#CCC(C(=O)OC)C(=O)OC)ccc31)[C@H](C(=O)N1CCc3cc(OC)c(OC)cc3C1)[C@H]1C(=O)O[C@H](c3ccccc3)[C@H](c3ccccc3)N1[C@@H]2c1ccc(OCCO)cc1`, the z-score was 0.206 in experiment [1]; 0.105 in experiment [2]; 1.42 in experiment [3]; -0.219 in experiment [4]; 0.0896 in experiment [5]; -0.781 in experiment [6]. In addition, the z-score in experiment [7] is 0.512 (inactive); in experiment [8] it was -0.637; in [9], -1.28; in experiment [10], -0.225 (inactive).
As for `COCCOC(=O)N1C(=O)[C@@]2(c3cc(C#CCNC(N)=O)ccc31)[C@H](C(=O)N1CCc3cc(OC)c(OC)cc3C1)[C@H]1C(=O)O[C@H](c3ccccc3)[C@H](c3ccccc3)N1[C@@H]2c1ccccc1OCCO`, the z-score in experiment [1] was 0.573; in experiment [2] it was 0.376; in experiment [3] it was 0.479; in [4] it was 0.576; in experiment [5], -0.529; in [6], -1.2. Further, the z-score in experiment [7] is 1.72 (inactive); in [8] it was -0.502; in experiment [9], -0.98; in experiment [10], -0.286 (inactive).
Regarding `C=C(/C(=C/C[C@H](OC(=O)c1ccncc1)c1ccc(CO)o1)c1cc(C(=O)OC)ccc1OC)C(C)C`, the z-score was -0.762 in [1]; -0.0308 in [2]; -1.15 in experiment [3]; -1.26 in [4]; -0.524 in experiment [5]; -0.133 in experiment [6]. For the same compound, the z-score in experiment [7] is -1.63 (inactive); in experiment [8], -0.324; in [9], -0.251; in experiment [10] it was -0.18 (inactive).
With `Cc1ccc(S[C@]2(C(=O)NCC(F)(F)F)CC(=O)N(Cc3ccccc3C(F)(F)F)[C@@H]2c2ccc(CO)cc2I)cc1`, the z-score in experiment [1] was 1.45; in [2] it was -0.438; in experiment [3], 0.707; in experiment [4], -1.56; in experiment [5] it was -1.71; in [6] it was 0.16. Further, the z-score was 0.0898 (inactive) in [7], -0.597 in experiment [8], -2.22 in [9] and 0.328 (inactive) in experiment [10].
With `O=C(NCCCCCNC(=O)/C(Cc1ccccc1)=N/O)OCc1ccccc1`, the z-score in [1] is 1.54; in experiment [2] it was 0.989; in experiment [3] it was -0.756; in experiment [4], -0.781; in experiment [5], 0.476; in experiment [6] it was -0.348. The z-score in [7] was 0.627 (inactive); in [8], 0.567; in experiment [9], -0.877; in experiment [10] it was 0.766 (inactive).
Take `C=CCOC(=O)[C@H]1[C@@H]2C(=O)O[C@@H](c3ccccc3)[C@@H](c3ccccc3)N2[C@@H](c2ccc(OCCOC(=O)[C@H]3C[C@H]4C(=O)N[C@@H](CCCCNC(C)=O)C(=O)N4[C@H]3c3ccc(O)cc3)cc2)[C@]12C(=O)Nc1ccccc12`: the z-score in experiment [1] is 1.72; in experiment [2] it was 0.496; in [3], 1.27; in experiment [4], -0.643; in [5], 1.03; in experiment [6], -0.297. Also, the z-score is -0.0783 (inactive) in experiment [7], -0.748 in experiment [8], -0.175 in [9] and 2.07 (inactive) in [10].
On to `[N-]=[N+]=NCc1ccccc1[C@H]1OC(c2ccc(OCCCO)cc2)=N[C@@]1(CCS(=O)(=O)c1ccccc1)C(=O)NCC(O)CO` (stereo not given in full), for which the z-score was -0.257 in [1]; 0.538 in experiment [2]; 0.0325 in experiment [3]; -0.381 in experiment [4]; 0.429 in experiment [5]; -1.57 in experiment [6]. Further, the z-score in [7] is 0.466 (inactive); in experiment [8] it was -0.221; in experiment [9], -1.78; in experiment [10], -0.317 (inactive).
Turning to `CN(C)C(=O)C1N=C(c2ccc(OCCCO)cc2)N(c2ccccc2)O1` (stereo not given), the z-score is 0.676 in experiment [1]; -0.214 in experiment [2]; 0.411 in experiment [3]; 0.237 in experiment [4]; -0.254 in [5]; 0.261 in [6]. Moreover, the z-score in experiment [7] is 0.756 (inactive); in experiment [8], -0.0214; in [9], -0.911; in [10], 0.304 (inactive).
As for `COC(=O)c1c2oc(c1C(=O)OC)C(=O)N(C)Cc1cn(nn1)C[C@H](Cc1ccccc1)NC(=O)N[C@H](CO)CC2`, the z-score was -0.145 in [1]; 0.129 in experiment [2]; -0.0951 in [3]; 0.273 in experiment [4]; -0.743 in [5]; -0.649 in experiment [6]. For the same compound, the z-score in experiment [7] is -0.164 (inactive); in [8], 0.256; in [9] it was -0.31; in [10], -0.213 (inactive).
Consider `COCCOC(=O)N1C(=O)[C@@]2(c3cc(C#CC4=CCCCC4)ccc31)[C@H](c1ccccc1OCCO)N1[C@H](c3ccccc3)[C@H](c3ccccc3)OC(=O)[C@H]1[C@@H]2C(=O)N1CCCCCCC1`, for which the z-score in experiment [1] was -2.1; in experiment [2], 0.443; in experiment [3], -0.599; in experiment [4] it was -2.38; in [5] it was -2.38; in experiment [6] it was 0.737. Also, the z-score in [7] was 0.262 (inactive); in experiment [8], -0.934; in [9] it was -1.31; in experiment [10], 0.0309 (inactive).
In the case of `O=C1O[C@H](c2ccccc2)[C@H](c2ccccc2)N2[C@H]1[C@@H](C(=O)O)[C@]1(C(=O)Nc3ccc(C#CC4=CCCCC4)cc31)[C@H]2c1ccc(O)cc1`, the z-score in [1] was 0.576; in [2] it was -0.029; in experiment [3], 0.85; in experiment [4], -3.14; in [5], -2.25; in [6], -3.42. Besides, the z-score in experiment [7] was 0.0262 (inactive); in [8] it was -1.03; in [9], -0.657; in experiment [10], 0.391 (inactive).
`O=C1O[C@H](c2ccccc2)[C@H](c2ccccc2)N2[C@H]1[C@@H](C(=O)Nc1nc3ccccc3s1)[C@]1(C(=O)Nc3ccc(C#CC4(O)CCCCCC4)cc31)[C@H]2c1ccccc1OCCO`: the z-score was -0.744 in [1]; 0.248 in experiment [2]; -1.54 in experiment [3]; -3.44 in experiment [4]; -4.15 in experiment [5]; -2.82 in experiment [6]. Further, the z-score was 2.18 (inactive) in experiment [7], -0.951 in experiment [8], -1.5 in experiment [9] and -2.21 (inactive) in experiment [10].
